Measurements: PubChem BioAssay (NCI)
This is part of a sample that, as a whole, favours compounds with a hit. Of some 83,000 tested, about 20% had one in any assay.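 Treatment: one concentration, 48 hours, 96-well format. Scoring: percent growth, with anything below 10 considered active.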 A number with no mark means an inactive call. Active and inactive are the calls of the source.

Columns and labels:
Experiment in all cases: NCI-60 one-dose screen, 48 h (100 = growth as untreated, 0 = no growth, -100 = all killed)
Settings in all cases: 10 µM unless noted
[1] = test system: NCI-H23 lung
[2] = test system: NCI-H226 lung
[3] = test system: NCI-H322M lung
[4] = test system: HOP-62 NSCLC
[5] = test system: NCI-H460 lung
[6] = test system: A549/ATCC NSCLC
[7] = test system: 786-0 renal
[8] = test system: COLO 205 colon
[9] = test system: DU-145 prostate
[10] = test system: K-562 leukemia
[11] = test system: MALME-3M melanoma
[12] = test system: MDA-MB-231 breast
[13] = test system: RXF 393 renal
[14] = test system: SF-268 CNS
[15] = test system: SF-295 CNS
[16] = test system: SF-539 CNS
[17] = test system: UACC-257 melanoma
[18] = test system: M14 melanoma

Row | Structure (SMILES) | growth [1] | growth [2] | growth [3] | growth [4] | growth [5] | growth [6] | growth [7] | growth [8] | growth [9] | growth [10] | growth [11] | growth [12] | growth [13] | growth [14] | growth [15] | growth [16] | growth [17] | growth [18]
1 | CCOC(=O)/C(C#N)=C(/CC)OCC | 110% | 102% | 92.2% | 104% | 110% | 104% | 103% | 113% | 106% | 89% | 92.6% | 107% | 114% | 93.1% | 101% | 113% | 99.9% | 95.5%
2 | COc1ccc(C(=O)NCCNc2nccc(-c3c(-c4ccc(F)cc4)nc4sccn34)n2)cc1 | 70.7% | 54.8% | 68.1% | 64.8% | 26.1% | 34% | 48.9% | 47% | 59.1% | 59.5% | 76% | 62.2% | 72% | 59.2% | 61.6% | 79.1% | 89% | 55.6%
3 | C/C=C/C/C=C/[C@H](C)C[C@H](O)[C@@H]1C[C@@H]2O[C@H]2/C=C/[C@H](O)[C@@H](O)/C=C/C[C@H](C)CC(=O)O1 | 83% | 87% | 88.9% | 89.6% | 62.8% | 71.8% | 83.3% | 109% | 90.7% | 65.8% | 103% | 90% | 117% | 85.8% | 84.5% | 85.2% | 110% | 81.5%
4 | CCOC1=C(Cl)C(=O)C(OCC)=C(Cl)C1=O | 107% | 103% | 94.7% | 97.6% | 109% | 108% | 97.9% | 104% | 106% | 82.5% | 103% | 103% | 105% | 107% | 96.4% | 101% | 103% | 110%
5 | COc1cccc(-c2cc(-c3cc4ccccc4oc3=O)nc(N)n2)c1 | 101% | 91.2% | 123% | 97.7% | 102% | 95% | 101% | 108% | 112% | 99% | 121% | 90.4% | 108% | 101% | 125% | 132% | 108% | 100%
6 | O=C(Nc1ccc(-n2cc(-c3ccncc3)c(-c3ccc(Cl)c(O)c3)n2)cc1)c1ccc(Cl)c(C(F)(F)F)c1 | -54.4% (active) | 89% | 37.2% | -66.1% (active) | -74.4% (active) | -30.3% (active) | -94.1% (active) | -1.56% (active) | 26.4% | 2.13% (active) | -26.6% (active) | -33.5% (active) | -66.3% (active) | 28.6% | -63.4% (active) | -32.4% (active) | 31.4% | -79.4% (active)
7 | CCOC(=O)c1sc(NS(=O)(=O)c2ccccc2)nc1C | 109% | 106% | 122% | -99.5% (active) | 109% | 103% | 89.4% | 120% | 145% | 144% | 120% | 107% | 114% | 114% | 133% | 101% | 110% | 107%
8 | CCCCCCCCCCCCCCCCNC(=S)N/N=C/c1ccc(O)cc1O | 77.1% | 76% | 95.2% | 83.1% | 37.1% | 55.1% | 73.3% | 98% | 79.2% | 70.3% | 100% | 81% | 74.9% | 69% | 65.5% | 110% | 85.9% | 61.8%
9 | Clc1ccc(I)c2ccccc12 | 106% | 103% | 95.3% | 103% | 112% | 108% | 93.4% | 110% | 111% | 102% | 97.6% | 110% | 113% | 101% | 102% | 105% | 101% | 101%
10 | COC(=O)[C@@H]1[C@H](O)[C@H](C)[C@H](O)[C@H](C)/C=C\C=C(C)C(=O)Nc2c(C)c(OC(C)=O)c3c(c2O)C(=O)C(C)=C2OCOC(=C23)C(C)=C[C@@](C)(O)[C@H](O)[C@@H](C)[C@H]1OC(C)=O | 109% | 104% | 121% | -100% (active) | 110% | 98.6% | 111% | 116% | 144% | 145% | 131% | 125% | 106% | 108% | 118% | 101% | 106% | 107%
11 | C/C=C/C/C=C/[C@H](C)C[C@H](O)[C@@H]1C[C@@H]2O[C@H]2/C=C/[C@@H]2OC(C)(C)O[C@H]2/C=C/C[C@H](C)CC(=O)O1 | 36.3% | 30.5% | 55.5% | 41.6% | 17.4% | 24.7% | 53.5% | 61.1% | 36.1% | 30.1% | 87.6% | 61.6% | 81.1% | 46.9% | 28.8% | 71% | 69.9% | 36.8%
12 | COc1ccc2cn3c4ccc(O)cc4[nH]c(=O)c3c2c1 | 25.3% | 54.7% | 41% | 25.8% | -48.7% (active) | 19.3% | 24.1% | -7.26% (active) | 11.5% | 13.2% | 41.2% | 23.2% | 2.52% (active) | 21% | 0.201% (active) | -9.1% (active) | 50.1% | -2.73% (active)
13 | CC[N+](C)(C)N | 114% | 89.9% | 93.2% | 111% | 108% | 105% | 100% | 112% | 118% | 103% | 112% | 106% | 94.3% | 110% | 104% | 109% | 110% | 107%
14 | CC(=O)Nc1nc(C)c(C(=O)NNS(=O)(=O)c2ccccc2)s1 | 109% | 112% | 99.4% | -98.9% (active) | 110% | 103% | 92.6% | 119% | 135% | 149% | 96.5% | 107% | 110% | 117% | 132% | 101% | 103% | 97.6%
15 | CC(C)CCCCCOC(=O)c1ccccc1SSc1ccccc1C(=O)OCCCCCC(C)C | 108% | 97.3% | 132% | 99.8% | 108% | 99.2% | 104% | 109% | 112% | 96.3% | 110% | 99.5% | 120% | 110% | 105% | 99.4% | 102% | 104%
16 | COC(=O)c1cc(O)c2cc3c(cc2c1-c1cc(OC)c(OC)c(OC)c1)OCO3 | 49.9% | 50.6% | 59.9% | 28% | 14.7% | 45.1% | 29.6% | 5.08% (active) | 40.6% | 15.4% | 48.3% | 40.2% | -31.3% (active) | 47.8% | 26.3% | 13.3% | 60.1% | 19%
17 | O=C(Nc1ccc(-n2cc(-c3ccncc3)c(-c3ccc(Cl)c(O)c3)n2)cc1)c1cc(C(F)(F)F)cc(C(F)(F)F)c1 | 63.8% | 94.3% | 116% | 53.9% | 36.7% | 52.2% | 38.4% | 70.1% | 74.2% | 29.7% | 102% | 46.3% | -42.6% (active) | 61.8% | 25% | 50.9% | 63.2% | 45.1%
